The nature of experiment [1]: Validation of Assay for Modulators of Lamin A Splicing (AID 1459; active means well fitted curve in the direction sought with a large enough effect in the signal ratio; the % refers to the signal ratio;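 further: cells exposed to compound for two days before reading; ratio rise marks activators and ratio drop marks inhibitors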). The method, boiled down: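 S3 HeLa cells stably expressing a lamin A-EGFP splicing minigene and DsRed2 were seeded at 600 cells/well in Opti-MEM with 2% FBS, pin-dosed, and incubated 48 hrs at 37 °C, 5% CO2. Laser-scanning cytometry (488 nm) gave GFP/RFP total intensity ratio.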
Experiment [2] is described as follows: Counterscreen for APE1 Inhibitors: Fluorescent Dye Displacement Validation Assay (AID 1707). The method, boiled down:
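Counterscreen flags promiscuous DNA binders: compounds displacing ThO from duplex DNA (abasic THF site, 50 nM) reduce 540 nm emission (480 nm excitation). ThO 250 nM final; Tris-HCl pH 7.5 with NaCl, MgCl2 and Tween-20.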

For experiment [3], the target named is Endonuclease 4 (Escherichia coli (strain K12)) (UniProt P0A6C1). Kind of experiment: Counterscreen for APE1 Inhibitors: qHTS Validation Assay for Inhibitors of Endonuclease IV (AID 1708). Summed up:
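Conditions: 2 nM enzyme, 50 nM TAMRA/BHQ-2 substrate, pH 7.5 Tris buffer with 2 mM MgCl2, RT. Compound preincubation 15 min; readout three fluorescence reads 60 s apart, third-minus-first.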

Experiment [4] can be described thus: qHTS for differential inhibitors of proliferation of Plasmodium falciparum line Dd2 (AID 1882). Further: series mostly up to about 29 µM; nearly all actives have a fitted effect of over 65% in size. The following applies: Potency: Plasmodium falciparum Dd2 proliferation inhibition. Summed up: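 SYBR Green DNA fluorescence (ex 485, em 535 nm) after overnight lysis quantifies parasite growth; compound exposure lasted 72 h at 37 C on infected red cells at 2.5% hematocrit, 0.3% parasitemia (final). Artemisinin 0.29 uM and vehicle wells define normalization.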

Experiment [5] can be described thus: qHTS for differential inhibitors of proliferation of Plasmodium falciparum line W2 (AID 1883).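 Further: potency means the concentration at half of the fitted maximal effect; parasites grown with compound for 72 h before lysis and staining.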 The following applies: Potency: Plasmodium falciparum W2 proliferation inhibition.
Experiment [6] deals with Ferritin light chain (Equus caballus) (UniProt P02791). Kind of experiment: qHTS Validation Assay for Identification of Novel General Anesthetics (AID 2323). Further: series mostly up to about 77 µM. Summed up: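 Competitive displacement of profluorescent 1-aminoanthracene (1-AMA, 50% saturated solution in PBS) from 10 uM horse-spleen apoferritin. Compounds incubated 10 min at room temperature; fluorescence read at 380 nm excitation/535 nm emission, normalized to free 1-AMA and complex, fitted with four-parameter Hill equation.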
Chain of Ferritin light chain (Equus caballus) (P02791 2-175 limits assumed): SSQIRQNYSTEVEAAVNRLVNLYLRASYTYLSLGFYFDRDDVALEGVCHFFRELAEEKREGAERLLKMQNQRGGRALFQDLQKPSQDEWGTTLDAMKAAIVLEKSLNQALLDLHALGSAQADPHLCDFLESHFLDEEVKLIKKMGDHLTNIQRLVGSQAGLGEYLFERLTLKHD

The target of experiment [7] is ATP-dependent DNA helicase Q1 (Homo sapiens) (UniProt P46063). Briefly: qHTS Validation Assay for Inhibitors of RecQ-Like Dna Helicase 1 (RECQ1) (AID 2353). The method, boiled down:
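RECQ1T1 50 nM; forked duplex (20 bp + 30-nt ss tails) 200 nM, ATP 2 mM final; pH 8.0, 2 mM MgCl2, 2.5 ug/ml poly(dI-dC); 15 min compound preincubation; discontinuous kinetic read over 2 h at RT.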

Experiment [8] concerns the target RecQ-like DNA helicase BLM (Homo sapiens) (UniProt P54132). Briefly: qHTS Validation Assay for Inhibitors of Bloom's syndrome helicase (BLM) (AID 2364). Summed up:
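50 nM BLM preincubated 15 min at room temperature with compound in pH 8.0 Tris buffer containing 2.5 ug/ml poly(dI-dC); started with 200 nM TAMRA/BHQ-2 forked duplex and 2 mM ATP (final). Unwinding read as TAMRA fluorescence increase, two reads 2 h apart.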

Experiment [9] in a line: Cytometric Cell-Based qHTS for Inhibitors of the mTORC1 Signaling Pathway in MEF (Tsc2-/-, p53-/-) Cells (AID 2660).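 Further: Tsc2 and p53 null MEFs carrying empty vector with compound for 24 h; percent of cells above a phospho-rpS6 to PI ratio cutoff in each well; series mostly up to about 38 µM.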 Summed up:
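Immunofluorescence qHTS of rpS6 Ser235/236 phosphorylation: MEFs (Tsc2-/-, p53-/-) treated 24 h, 37 C, in DMEM + 10% FBS. Alexa-488 signal normalized to PI count, referenced to rapamycin (7.5 nM) and DMSO; PI cell number recorded for viability.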

A short description of experiment [10]: High Content Imaging Cell-Based qHTS for Inhibitors of the mTORC1 Signaling Pathway in MEF (Tsc2-/-, p53-/-) Cells (AID 2666).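 Further: percent of cells scored positive for phospho-rpS6 Ser235/236 immunostaining by imaging.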 Summed up: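 MEF Tsc2-/- p53-/- (empty vector), DMEM/10% FBS; cpd 24 h 37 °C; PFA fix, Alexa-488 p-rpS6 S235/236 Ab, Hoechst; imaged; rapamycin-defined inhibition; % positive cells/well.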
A short description of experiment [11]: High Content Imaging Cell-Based qHTS for Inhibitors of the mTORC1 Signaling Pathway in MEF Cells (AID 2667).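 Further: Tsc2-/- p53-/- MEFs stably re-expressing wild-type Tsc2 exposed 24 h; series mostly up to about 38 µM.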 Summed up: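 Read-out is the share of phospho-rpS6-positive cells per well, from Hoechst-normalized Alexa-488 Ser235/236 staining imaged on IN Cell. Cells: WT Tsc2-expressing Tsc2-/-, p53-/- MEFs exposed to compound for 24 hrs.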
Experiment [12] can be described thus: Cytometry Cell-Based qHTS for Inhibitors of the mTORC1 Signaling Pathway in MEF cells (AID 2668).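 Further: Tsc2-/- p53-/- mouse embryonic fibroblasts stably re-expressing wild-type Tsc2; percent cells positive for phospho-rpS6 Ser235/236 relative to propidium iodide stain; series mostly up to about 38 µM.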 The method, boiled down: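 WT MEFs (Tsc2-/-, p53-/- stably re-expressing WT Tsc2) in DMEM + 10% FBS received compounds 24 hrs after plating, for 24 hrs at 37 degree Celsius. Fixed cells stained with Alexa-488 anti-phospho-rpS6 Ser235/236 and propidium iodide; laser-scanning cytometry read-out.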

Experiment [13] can be described thus: Validation screen for inhibitors of Lassa infection (AID 463096; calls by dose curve).
Experiment [14] is described as follows: Validation screen for small molecules that induce DNA re-replication in MCF 10A normal breast cells (AID 463097). Further: nearly all actives have a fitted effect of over 60% in size. Summed up: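 Readout: Hoechst nuclear fluorescence intensity, 405 ex / 500-530 em, by scanning plate imager; re-replication scored as increase in nuclei with elevated DNA content. Cells exposed to compound 48 hr, 37 C, 5% CO2 beforehand.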
For experiment [15], the target named is Ubiquitin carboxyl-terminal hydrolase 2 (Homo sapiens) (UniProt O75604). Kind of experiment: qHTS Validation Assay for Inhibitors of Ubiquitin-specific Protease USP2a Using CHOP2 as the Reporter (AID 463106). The method, boiled down: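 Fluorescence read-out at Ex 485nm/Em 531nm after 60min RT, following addition of 25nM Ub-CHOP2 plus 25nM reporter substrate to USP2 core (10nM) pretreated 30min with compound. Data normalized to NEM full inhibition; concentration-response curves fitted.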
Chain of Ubiquitin carboxyl-terminal hydrolase 2 (Homo sapiens) (O75604 whole entry, looked up): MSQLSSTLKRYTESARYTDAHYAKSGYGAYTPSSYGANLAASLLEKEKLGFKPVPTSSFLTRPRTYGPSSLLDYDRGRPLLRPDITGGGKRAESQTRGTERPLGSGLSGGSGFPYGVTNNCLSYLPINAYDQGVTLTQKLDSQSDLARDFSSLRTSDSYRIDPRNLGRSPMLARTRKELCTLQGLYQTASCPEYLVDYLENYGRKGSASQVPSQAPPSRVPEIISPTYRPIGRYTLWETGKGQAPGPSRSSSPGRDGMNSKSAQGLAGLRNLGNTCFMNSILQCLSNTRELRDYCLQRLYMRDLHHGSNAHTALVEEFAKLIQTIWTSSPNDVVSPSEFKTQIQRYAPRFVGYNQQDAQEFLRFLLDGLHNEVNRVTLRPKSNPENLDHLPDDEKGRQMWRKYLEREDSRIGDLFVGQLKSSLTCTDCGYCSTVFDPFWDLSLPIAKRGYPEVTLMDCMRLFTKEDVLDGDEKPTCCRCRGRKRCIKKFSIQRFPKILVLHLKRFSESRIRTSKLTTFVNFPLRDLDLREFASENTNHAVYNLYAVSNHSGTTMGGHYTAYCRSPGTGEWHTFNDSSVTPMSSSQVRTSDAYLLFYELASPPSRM

Experiment [16] concerns the target DNA polymerase III PolC-type (Bacillus subtilis (strain 168)) (UniProt P13267). Briefly: qHTS Validation Assay for the Inhibitors of DNA Replication in Gram-Positive Bacteria (AID 485295).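 Further: PicoGreen fluorescence of double-stranded DNA made on primed circular M13 template; series mostly up to about 57 µM.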 The method, boiled down:
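Reconstituted B. subtilis holoenzyme (Pol III, beta clamp, SSB, primase) was preincubated with compound at room temperature, then given single-stranded circular M13Gori plus dNTPs and NTPs. EDTA-containing PicoGreen stopped the reaction, and dsDNA product was read by fluorescence.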

Experiment [17] has as its target Tumor susceptibility gene 101 protein (Homo sapiens) (UniProt Q99816). Briefly: qHTS Validation Assay for Iinhibitors of HIV-1 Budding by Blocking the Interaction of PTAP/TSG101 (AID 485342; calls by dose curve). The method, boiled down:
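Tsg101 binding domain (10 uM final) in pH 7.5 HEPES/NaCl/Tween 20/EDTA/TCEP buffer was mixed with pin-transferred compounds, then FITC-labeled PTAP peptide (50 nM final) was added; after 20 min at r.t., fluorescence polarization was read.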

Inconclusive results are not listed. The source made the active and inactive calls. Unless noted, the call rests on the fitted dose curve; in most records, active means well fitted curve in the direction sought with a large enough effect; inconclusive means small, poorly fitted or top-dose-only effect, or another doubt; inactive means no such curve, though single readings can be large; an effect the other way counts as inactive or inconclusive.

Chain of ATP-dependent DNA helicase Q1 (Homo sapiens) (P46063 whole entry, looked up): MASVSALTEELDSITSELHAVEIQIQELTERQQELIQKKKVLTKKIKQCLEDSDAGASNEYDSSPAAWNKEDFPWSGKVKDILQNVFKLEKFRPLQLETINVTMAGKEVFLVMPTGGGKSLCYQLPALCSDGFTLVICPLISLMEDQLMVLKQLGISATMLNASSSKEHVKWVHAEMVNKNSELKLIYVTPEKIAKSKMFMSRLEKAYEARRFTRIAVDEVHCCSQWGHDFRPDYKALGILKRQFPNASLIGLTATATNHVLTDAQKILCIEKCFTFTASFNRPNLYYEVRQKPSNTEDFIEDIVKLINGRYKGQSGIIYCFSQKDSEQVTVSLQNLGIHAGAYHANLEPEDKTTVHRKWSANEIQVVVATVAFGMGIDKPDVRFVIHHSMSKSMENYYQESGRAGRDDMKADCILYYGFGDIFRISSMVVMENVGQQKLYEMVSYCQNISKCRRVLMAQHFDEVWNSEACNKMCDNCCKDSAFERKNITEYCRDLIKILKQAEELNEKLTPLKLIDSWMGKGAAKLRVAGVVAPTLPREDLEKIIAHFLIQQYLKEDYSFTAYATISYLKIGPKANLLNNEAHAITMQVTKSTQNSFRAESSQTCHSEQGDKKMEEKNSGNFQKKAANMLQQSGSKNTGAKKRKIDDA
Chain of Tumor susceptibility gene 101 protein (Homo sapiens) (Q99816 whole entry, looked up, the tested form may be a part): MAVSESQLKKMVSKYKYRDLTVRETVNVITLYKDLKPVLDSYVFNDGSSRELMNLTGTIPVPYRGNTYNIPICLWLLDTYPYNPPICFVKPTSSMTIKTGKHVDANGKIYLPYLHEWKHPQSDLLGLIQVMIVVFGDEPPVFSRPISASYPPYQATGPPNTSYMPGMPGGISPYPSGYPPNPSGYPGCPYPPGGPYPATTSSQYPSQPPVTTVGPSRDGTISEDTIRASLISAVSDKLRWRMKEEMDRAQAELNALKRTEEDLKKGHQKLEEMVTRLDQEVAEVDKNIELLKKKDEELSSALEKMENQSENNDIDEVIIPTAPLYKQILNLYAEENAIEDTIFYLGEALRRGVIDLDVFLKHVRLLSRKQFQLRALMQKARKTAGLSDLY
Chain of RecQ-like DNA helicase BLM (Homo sapiens) (P54132 whole entry, looked up): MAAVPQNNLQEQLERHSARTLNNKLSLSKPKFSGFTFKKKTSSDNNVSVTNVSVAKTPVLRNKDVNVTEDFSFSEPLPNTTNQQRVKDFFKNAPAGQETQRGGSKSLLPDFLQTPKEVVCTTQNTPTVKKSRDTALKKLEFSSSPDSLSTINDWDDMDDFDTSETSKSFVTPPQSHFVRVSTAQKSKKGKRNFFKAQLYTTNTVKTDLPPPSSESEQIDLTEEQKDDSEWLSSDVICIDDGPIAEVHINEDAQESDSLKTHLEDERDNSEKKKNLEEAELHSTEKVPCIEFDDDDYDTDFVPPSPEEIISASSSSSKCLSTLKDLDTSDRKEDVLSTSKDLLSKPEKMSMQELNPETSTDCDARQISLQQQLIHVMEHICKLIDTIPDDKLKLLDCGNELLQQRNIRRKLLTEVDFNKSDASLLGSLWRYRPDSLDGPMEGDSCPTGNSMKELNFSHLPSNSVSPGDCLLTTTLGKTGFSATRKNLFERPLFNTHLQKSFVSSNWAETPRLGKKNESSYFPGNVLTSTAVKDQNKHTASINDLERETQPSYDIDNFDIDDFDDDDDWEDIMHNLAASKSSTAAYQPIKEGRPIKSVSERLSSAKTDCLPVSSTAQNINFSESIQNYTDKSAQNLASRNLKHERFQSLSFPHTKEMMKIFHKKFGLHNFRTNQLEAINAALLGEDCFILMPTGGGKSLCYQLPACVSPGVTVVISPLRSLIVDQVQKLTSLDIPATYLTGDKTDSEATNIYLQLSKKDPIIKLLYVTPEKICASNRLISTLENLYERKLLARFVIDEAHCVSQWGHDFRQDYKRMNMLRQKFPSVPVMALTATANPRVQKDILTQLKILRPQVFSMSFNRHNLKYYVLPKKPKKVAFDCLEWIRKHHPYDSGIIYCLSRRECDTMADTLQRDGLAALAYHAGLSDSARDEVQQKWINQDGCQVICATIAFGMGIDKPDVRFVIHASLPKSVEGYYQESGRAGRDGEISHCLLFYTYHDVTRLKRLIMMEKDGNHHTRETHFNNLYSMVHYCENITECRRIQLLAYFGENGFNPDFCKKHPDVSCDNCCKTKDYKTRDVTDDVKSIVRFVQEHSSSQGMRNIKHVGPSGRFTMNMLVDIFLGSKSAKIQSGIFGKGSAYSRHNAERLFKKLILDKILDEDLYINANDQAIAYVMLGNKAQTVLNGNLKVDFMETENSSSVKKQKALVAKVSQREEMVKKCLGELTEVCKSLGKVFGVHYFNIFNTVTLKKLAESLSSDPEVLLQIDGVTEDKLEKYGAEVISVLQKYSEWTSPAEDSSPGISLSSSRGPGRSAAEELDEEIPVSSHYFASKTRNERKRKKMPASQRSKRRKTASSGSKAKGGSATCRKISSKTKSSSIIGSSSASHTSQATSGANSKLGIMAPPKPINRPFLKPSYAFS
Chain of DNA polymerase III PolC-type (Bacillus subtilis (strain 168)) (P13267 whole entry, looked up): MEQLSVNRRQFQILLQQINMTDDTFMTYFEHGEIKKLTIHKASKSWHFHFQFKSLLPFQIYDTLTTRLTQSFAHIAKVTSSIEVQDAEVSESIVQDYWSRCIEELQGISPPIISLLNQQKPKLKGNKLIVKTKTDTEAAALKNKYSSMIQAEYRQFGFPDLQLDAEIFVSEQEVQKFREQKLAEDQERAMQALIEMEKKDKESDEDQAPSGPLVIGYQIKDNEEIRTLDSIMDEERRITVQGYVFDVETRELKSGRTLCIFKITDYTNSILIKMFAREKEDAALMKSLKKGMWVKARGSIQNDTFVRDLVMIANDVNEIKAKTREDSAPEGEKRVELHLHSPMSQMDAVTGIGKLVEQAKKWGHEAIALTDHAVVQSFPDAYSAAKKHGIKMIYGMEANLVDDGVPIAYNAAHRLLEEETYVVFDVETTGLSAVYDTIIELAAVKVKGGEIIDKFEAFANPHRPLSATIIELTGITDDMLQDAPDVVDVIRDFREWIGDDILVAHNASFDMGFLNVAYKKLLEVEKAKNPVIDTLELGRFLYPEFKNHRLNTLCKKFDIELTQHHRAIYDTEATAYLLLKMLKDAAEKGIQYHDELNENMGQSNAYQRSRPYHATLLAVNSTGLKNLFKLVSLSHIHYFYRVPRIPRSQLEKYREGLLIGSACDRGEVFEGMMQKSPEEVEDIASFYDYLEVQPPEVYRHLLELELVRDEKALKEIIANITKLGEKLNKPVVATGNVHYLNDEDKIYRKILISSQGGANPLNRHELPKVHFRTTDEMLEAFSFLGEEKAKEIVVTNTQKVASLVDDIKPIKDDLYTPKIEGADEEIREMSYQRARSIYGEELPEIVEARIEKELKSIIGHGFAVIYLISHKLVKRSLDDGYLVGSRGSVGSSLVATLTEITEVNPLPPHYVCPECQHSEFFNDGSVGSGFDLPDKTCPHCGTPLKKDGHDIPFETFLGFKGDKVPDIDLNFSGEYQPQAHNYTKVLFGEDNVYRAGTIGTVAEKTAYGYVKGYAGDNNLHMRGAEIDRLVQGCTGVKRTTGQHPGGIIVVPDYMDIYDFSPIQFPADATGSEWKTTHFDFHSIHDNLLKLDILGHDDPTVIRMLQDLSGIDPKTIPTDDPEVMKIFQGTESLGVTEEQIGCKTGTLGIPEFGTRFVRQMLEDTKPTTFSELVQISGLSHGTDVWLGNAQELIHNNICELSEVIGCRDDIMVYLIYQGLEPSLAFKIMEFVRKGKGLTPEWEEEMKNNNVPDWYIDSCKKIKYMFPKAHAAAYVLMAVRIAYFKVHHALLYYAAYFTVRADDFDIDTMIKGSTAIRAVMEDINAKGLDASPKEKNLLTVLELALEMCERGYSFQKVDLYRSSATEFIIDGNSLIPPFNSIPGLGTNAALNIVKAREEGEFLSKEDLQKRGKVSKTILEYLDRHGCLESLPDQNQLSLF

For `O=[N+]([O-])c1ccc(O[C@@H]2O[C@H](CO)[C@@H](O)[C@H](O)[C@H]2F)c([N+](=O)[O-])c1`, the outcome in [1], in experiment [3], in [6], in experiment [9] and in [17] was inactive. Moreover, the Potency entry in experiment [2], in [4], in experiment [7], in experiment [8], in [10] and in [11] was “inactive” in each case. For the same molecule, the Potency entry in experiment [12], in experiment [13], in experiment [14], in experiment [15] and in [16] was “inactive” throughout. Besides, the Potency in experiment [5] is 11.2 µM (active).

The values are drawn from PubChem BioAssay (NCATS).
